# Screening data as filed in PubChem.
# An excerpt weighted towards active compounds, which were near 1.2% of everything screened.
# cardiac RTF act: cardiac RTF calcium sensitization | P19429+P45379 | IANBD-labeled TnC RTF fluorescence at EC20 calcium; 0% EC20 calcium, 100% full calcium | activation, % at 7.2 µM | hit rate 0.24% among 340,000 | AID 493008;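 active = activation above the mean over all tested compounds plus 3 SD, cut at about 30% in these data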;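 note: rise in fluorescence read as greater calcium sensitivity of cardiac thin filaments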
# GLD-1 RNA inh: GLD-1-TGE RNA interaction inhibition (C. elegans). purified GLD-1 + fluorescein TGE RNA, fluorescence polarization. inhibition, % at 5.96 µM. hit rate 0.44% among 320,000. AID 2280;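 active = percent inhibition above a per-plate cutoff, the plate mean of test compounds plus 3 SD, cut at about 30% in these data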
# Cardiac RTF inh: cardiac RTF calcium desensitization | P19429+P45379 | IANBD-labeled cardiac RTF, Ca2+ fluorescence | inhibition, % at 7.15 µM | hit rate 0.12% among 340,000 | AID 493244;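 active = inhibition above the mean inhibition of all tested compounds plus 3 SD, cut at about 17% in these data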;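 note: assay run at fixed EC70 calcium of 1.6 mM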
# eLon inh: E. coli protease La inhibition; inhibition, % at 7.94 µM; P0A9M0; purified E. coli Lon protease, fluorescence polarization; hit rate 0.42% among 360,000; in the data active = inhibition above about 13%, passing the limit was not always enough
# Target sequence (P0A9M0 whole entry, looked up): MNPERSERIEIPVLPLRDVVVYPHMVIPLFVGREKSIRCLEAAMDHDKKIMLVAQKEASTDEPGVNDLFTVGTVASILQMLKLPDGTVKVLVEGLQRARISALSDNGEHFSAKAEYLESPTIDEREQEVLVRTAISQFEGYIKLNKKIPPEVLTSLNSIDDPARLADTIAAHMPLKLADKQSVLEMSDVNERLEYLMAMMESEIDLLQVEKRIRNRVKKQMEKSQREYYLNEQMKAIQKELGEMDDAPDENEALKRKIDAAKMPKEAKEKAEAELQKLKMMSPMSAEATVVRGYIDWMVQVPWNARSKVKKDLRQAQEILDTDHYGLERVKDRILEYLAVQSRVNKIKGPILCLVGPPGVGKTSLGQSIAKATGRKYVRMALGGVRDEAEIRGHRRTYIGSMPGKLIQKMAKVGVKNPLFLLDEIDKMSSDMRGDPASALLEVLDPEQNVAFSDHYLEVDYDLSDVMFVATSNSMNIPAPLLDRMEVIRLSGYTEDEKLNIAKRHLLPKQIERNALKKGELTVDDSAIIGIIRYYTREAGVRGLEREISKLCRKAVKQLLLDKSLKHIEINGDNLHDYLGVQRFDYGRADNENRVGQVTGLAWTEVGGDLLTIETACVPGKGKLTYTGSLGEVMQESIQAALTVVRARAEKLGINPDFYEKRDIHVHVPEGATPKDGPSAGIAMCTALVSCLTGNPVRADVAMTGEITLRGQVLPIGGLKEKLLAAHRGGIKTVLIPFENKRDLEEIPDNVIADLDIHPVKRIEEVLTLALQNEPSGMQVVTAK
# BCLXL inh: blocks human Bcl-xL binding to Bim BH3 peptide; Q07817; GST-Bcl-xL / FITC-Bim BH3 peptide fluorescence polarization; inhibition, % at 10.9 µM; hit rate 0.7% among 320,000;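 active = inhibition above the mean of all tested compounds plus 3 SD, cutoff set per campaign, cut at about 30% in these data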;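 note: inhibitors lower millipolarization by displacing the labeled peptide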
# eLon confirm: confirmation of E. coli Lon protease inhibitors; hit rate 31% among 1,400; purified E. coli Lon, fluorescence polarization; inhibition, % at 7.94 µM; shares compounds with eLon inh; AID 602230; in the data active = inhibition above about 16%
# A number is an active result; i = inactive; nt = no result shown; + = active, no number.
SMILES,cardiac RTF act,GLD-1 RNA inh,Cardiac RTF inh,eLon inh,BCLXL inh,eLon confirm
Cc1cccc(NC(=O)CCN2CCOCC2)c1,i,i,i,i,i,nt
Cc1ccc(C(=O)Nc2nc(=O)n(C(=O)c3ccccc3C)s2)cc1,i,i,i,19,i,31
CC(C)C(NS(=O)(=O)c1ccccc1)C(=O)N1CCN(C(=O)c2ccco2)CC1 (stereo not given),i,i,i,i,i,nt
O=C(Nc1cnn(Cc2ccc(Cl)cc2)c1)c1ccc([N+](=O)[O-])cc1,i,i,i,i,i,nt
O=C(Nc1ccc(O)c(-c2nc3ccccc3s2)c1)c1cccs1,i,i,i,i,i,nt
C=CCNC(=O)C1CC(=O)N(c2ccc(OCc3ccc(F)cc3)cc2)C1 (stereo not given),i,i,i,i,i,nt
COc1ccc(/C=N/Nc2cc(=O)n(C)c(=O)n2C)cc1OC,i,i,i,i,i,nt
CCOC(=O)C1=C(COC(=O)COc2ccccc2C(C)C)NC(=O)NC1C (stereo not given),i,nt,i,i,nt,nt
Cc1cc[n+](-c2[nH]c(=O)sc2/C=N/NC([S-])=Nc2ccccc2)cc1,42,116,i,63,139,53
CN(Cc1ccccc1)C(=O)CCC1CCN(S(=O)(=O)N(C)C)CC1,i,i,i,i,i,nt
Cn1c(SCC(=O)NCC2CCCO2)nc2c(c1=O)SCC2 (stereo not given),i,i,i,52,i,i
CCCCNc1c2c3c(cccc3n(C)c1=O)C(=O)c1ccccc1-2,+,+,i,188,198,101
O=C(CNC(=O)c1ccc(-c2ccccc2)cc1)Nc1ccc(S(=O)(=O)Nc2ncccn2)cc1,i,i,i,30,i,43
CC(=O)N1c2ccc(S(=O)(=O)N3CCC(C(=O)Nc4cccc(C(F)(F)F)c4)CC3)cc2CC1C (stereo not given),i,i,i,28,i,i
O=C(N=Nc1c(O)[nH]c2ccc(Br)cc12)c1ccco1,nt,nt,nt,i,nt,nt
Cc1ccc(S(=O)(=O)NCCC(=O)NNc2c(F)c(F)cc(F)c2F)cc1,i,i,i,i,nt,nt
Cc1ccc(C2=NN(CCC(=O)NCCCN3CCOCC3)C(=O)CC2)cc1,i,i,i,i,i,nt
O=C(O)CSc1nnc(Nc2ccccc2)n1-c1ccccc1,i,i,i,i,i,nt
Cc1ccnc(N2C(=O)c3cccc4c([N+](=O)[O-])ccc(c34)C2=O)c1,i,77,i,53,88,64
C[C@H]1CN([C@@H](C)CO)C(=O)CCCn2nncc2CO[C@H]1CN(C)S(=O)(=O)c1cccc(F)c1,nt,nt,nt,13,nt,i
O=C(/C=C/c1ccc(Cl)cc1)NC(=S)Nc1ccccc1C(=O)O,i,i,i,17,i,i
Cc1ccc(SCCC(=O)Nc2ccccc2C(=O)NC(C)C)cc1,i,i,i,69,i,i
CC1(C)CC(=O)C/C(=N/NC(=O)COc2ccc(Cl)cc2Cl)C1,i,i,i,25.5,i,i
CC1OC2(C)OC(=N)C1(C#N)C(C#N)(C#N)C2c1ccccc1 (stereo not given),i,66,i,15,55,i
CCc1ccc(OCC(=O)NC2CCCCC2)c(Br)c1,i,i,i,36.0,i,16.5
SMILES,cardiac RTF act,GLD-1 RNA inh,Cardiac RTF inh,eLon inh,BCLXL inh,eLon confirm
CCCn1nnc(NC(=O)c2ccc(Br)cc2)n1,i,i,i,i,i,nt
CCCc1nn(C)c(C(=O)Nc2cccc(Cl)c2)c1Cl,i,i,i,30,i,i
Cc1oc2cc(O)ccc2c(=O)c1-c1nncn1-c1ccccc1,i,113,i,34,113,51
N#C/C(=C\c1ccc(-c2ccc(F)cc2)o1)C(=O)Nc1nc(-c2cccs2)cs1,i,i,i,i,i,nt
c1ccc(-c2ccccc2OCCCN2CCCCCC2)cc1,i,i,i,i,i,nt
CC(C)C(NC(=O)c1ccccc1F)C(=O)Nc1ccc2c(c1)OCO2 (stereo not given),i,i,i,i,i,nt
O=C(C1=C(O)C(=O)N(c2nccs2)C1c1ccccc1)c1cc2ccccc2o1 (stereo not given),34,174,i,+,185,197
COc1ccc(N(CC(=O)Nc2ccc(S(=O)(=O)N3CCOCC3)cc2)S(C)(=O)=O)cc1OC,nt,nt,nt,16,nt,i
Cc1cccc(C(=O)N[C@H](C(=O)Nc2nc(C)cs2)C(C)C)c1,i,i,i,i,i,nt
CCOC(=O)c1[nH]c(C)c(C(=O)OCC(=O)N2CCc3ccccc32)c1C,i,i,i,139,i,i
Cc1cc(N2CCN(C)CC2)ccc1NC(=O)c1c2c(nc3ccccc13)CCN(Cc1ccccc1)C2,i,i,i,i,i,nt
C/C(Cc1ccccc1)=N\NC(=O)CNC(=O)c1ccc(F)cc1,i,i,i,i,i,nt
COc1ccc(/C=N/N=C2/CC(C)(C)Cc3n[nH]c(=O)cc32)cc1,i,120,i,45,138,21
CC(C)(C)c1cc[n+](-c2[nH]c(=O)sc2/C=N/N=C(\[O-])c2cccnc2)cc1,i,i,i,i,i,nt
O=C(Cn1ccc2ccccc2c1=O)NCC(=O)N1CCN(c2ccc(F)cc2)CC1,i,i,i,23,i,i
Cc1ccc(CNC(=O)c2cc(C3CC3)nc3c2cnn3C(C)C)cc1,i,i,i,i,i,nt
CC1(C)CC=C(NNC(=O)c2cccnc2)C(=O)C1,i,67,i,21,i,i
O=C(c1ccc2c(c1)CCN2S(=O)(=O)c1ccccc1)N1CCN(c2ccccc2F)CC1,i,i,i,18,i,i
N#CC1=C(N)C2=C(N3CCCCC3)CCCC2C1(C#N)C#N (stereo not given),i,i,i,24,i,i
CC1(C)CC(=O)C2=C(C1)N(c1ccccc1)C(=O)C(C(=O)OCc1ccccc1)C2 (stereo not given),i,nt,i,i,nt,nt
CC1(OC(=O)c2ccco2)C(=O)C=C2C=C(C3CC3)OC=C2C1=O (stereo not given),i,63.1,i,25.4,75.0,i
CC1CCC(C(=O)c2c(O)c3ccccc3oc2=O)CC1 (stereo not given),i,i,i,i,i,nt
CCOC(=O)c1ccc(NC(=S)N(CCCN2CCN(C)CC2)Cc2cccs2)cc1,i,i,i,i,i,nt
CCC1OC23CCCCC2C(C#N)(C(=N)O3)C1(C#N)C#N (stereo not given),35.1,57.0,i,28.4,77.2,i
O=C(O)c1ccc(S(=O)(=O)NCc2ccc3c(c2)OCO3)cc1,i,i,i,i,i,nt
SMILES,cardiac RTF act,GLD-1 RNA inh,Cardiac RTF inh,eLon inh,BCLXL inh,eLon confirm
N#CC1=C(N)SC(N)=C(C#N)C1c1ccnc2ccccc12,i,i,i,i,i,nt
CCCC(=O)NC(c1ccc(OC)c(OC)c1)c1cc(Cl)c2cccnc2c1O (stereo not given),i,i,i,17,i,48
Cn1c(=O)c(NCCc2ccccc2)c2c3c(cccc31)C(=O)c1ccccc1-2,+,+,i,+,+,i
Cn1c(-c2ccc(F)cc2)cnc1NCc1ccc(F)cc1,i,i,i,i,i,nt
COc1ccc(N=Nc2nc3ccc(Br)cc3n2C)cc1,132,176,i,+,+,92
CN1C(=O)C(C)(C)c2cc(S(=O)(=O)N3CCCC3C(=O)NCc3ccc(F)cc3)ccc21 (stereo not given),i,i,i,i,i,nt
